Among the data in the supplement of paper PMC8975748 are mean cell size values, retold here.

Where a name gives a salt, the structure may show the parent alone. ± gives the standard deviation of the averaged measurements.

The subject of the experiment is Saccharomyces cerevisiae BY4741 SeMeCo community. Kind of experiment: mean cell size (pixel area) (pixels); higher = larger cells. Conditions: 10 µM; 24 h; SM minimal medium. In short, it runs like this:
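Mean cell pixel area per well was determined by automated confocal microscopy with Harmony analysis of paraformaldehyde-fixed cells. The cells, a Saccharomyces cerevisiae BY4741 community of four plasmids that each complement one auxotrophy and carry a fluorescent marker, were incubated for 24 h with drug at a final 10 µM in SM medium in 384-well plates. Numbers are averaged over 3 replicates. Same SeMeCo high-content imaging drug screen: Selleck FDA-approved drugs at 10 µM, 24 h in SM medium, 384-well plates, 3 replicates.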
In turn, `CC1(C)[C@H](C(=O)O)N2C(=O)C[C@H]2S1(=O)=O` [Sulbactam sodium] had a mean cell size of 12.54 ± 0.013.
Under `CC[C@H]1OC(=O)[C@H](C)[C@@H](O[C@H]2C[C@@](C)(OC)[C@@H](O)[C@H](C)O2)[C@H](C)[C@@H](O[C@@H]2O[C@H](C)C[C@H](N(C)C)[C@H]2O)[C@](C)(O)C[C@@H](C)/C(=N\OCOCCOC)[C@H](C)[C@@H](O)[C@]1(C)O` [Roxithromycin] stands 12.4 ± 0.26; under `COc1cc(NC(C)CCCN)c2ncccc2c1` (stereo not given) [Primaquine Diphosphate], 12.6 ± 0.24; under `CO[C@H]1C[C@@H]2CC[C@@H](C)[C@@](O)(O2)C(=O)C(=O)N2CCCC[C@H]2C(=O)O[C@H]([C@H](C)C[C@@H]2CC[C@@H](OP(C)(C)=O)[C@H](OC)C2)CC(=O)[C@H](C)/C=C(\C)[C@@H](O)[C@@H](OC)C(=O)[C@H](C)C[C@H](C)/C=C/C=C/C=C/1C` [Ridaforolimus (Deforolimus, MK-8669)], 14.2 ± 0.11.
Under `Clc1ccc(COC(Cn2ccnc2)c2ccc(Cl)cc2Cl)c(Cl)c1` (stereo not given) [Miconazole] stands 12.5 ± 0.13; under `c1ccc(-c2ccc(C(c3ccccc3)n3ccnc3)cc2)cc1` (stereo not given) [Bifonazole], 12.65 ± 0.082; under `C[C@H]1c2cccc(O)c2C(=O)C2=C(O)[C@]3(O)C(=O)C(C(N)=O)=C(O)[C@@H](N(C)C)[C@@H]3[C@@H](O)[C@@H]21` [Doxycycline monohydrate], 12.2 ± 0.19.
Then `Clc1ccc(C(Cn2ccnc2)OCc2c(Cl)cccc2Cl)c(Cl)c1` (stereo not given) [Isoconazole nitrate], with 12.1 ± 0.18; and `CN1CCc2cc3c(cc2C(=O)Cc2ccc4c(c2C1)OCO4)OCO3` [Protopine], with 12.2 ± 0.13.
With `Cc1c(-c2ccc(O)cc2)n(Cc2ccc(OCCN3CCCCCC3)cc2)c2ccc(O)cc12` [Bazedoxifene Acetate], the mean cell size was 12.6 ± 0.073.
Under `c1ccc(C2CN3CCSC3=N2)cc1` (stereo not given) [Tetramisole HCl] stands 11.9 ± 0.12.
Then `Nc1ccc(S(=O)(=O)Nc2ncccn2)cc1` [Sodium sulfadiazine], with 12.42 ± 0.059; and `C[C@]12CC[C@@H]3c4ccc(OS(=O)(=O)O)cc4CC[C@H]3[C@@H]1CCC2=O` [Estropipate], with 12.21 ± 0.12.
Under `Nc1ccc(/N=N/c2ccccc2)c(N)n1` [Phenazopyridine HCl] stands 12.5 ± 0.25; under `CC[C@H]1OC(=O)[C@H](C)[C@@H](O[C@H]2C[C@@](C)(OC)[C@@H](O)[C@H](C)O2)[C@H](C)[C@@H](O[C@@H]2O[C@H](C)C[C@H](N(C)C)[C@H]2O)[C@](C)(O)C[C@@H](C)C(=O)[C@H](C)[C@H]2OC(=O)O[C@@]21C` [Erythromycin Cyclocarbonate], 12.19 ± 0.065.
Molecule `Cc1cccc(N(C)C(=S)Oc2ccc3ccccc3c2)c1` [Tolnaftate] showed a mean cell size of 12.3 ± 0.27.
Turning to `CN1CCN(c2cc3c(cc2F)c(=O)c(C(=O)O)cn3-c2ccc(F)cc2)CC1` [Difloxacin hydrochloride], the mean cell size is 12.1 ± 0.29.
Under `CCCN[C@H]1CCc2nc(N)sc2C1` [Pramipexole 2HCl Monohydrate] stands 12.56 ± 0.054; under `CC1(C)S[C@@H]2[C@H](NC(=O)[C@H](N)c3ccc(O)cc3)C(=O)N2[C@H]1C(=O)O` [Amoxicillin trihydrate], 12.19 ± 0.082; under `NC12CC3CC(CC(C3)C1)C2` [Amantadine], 12 ± 0.17.
Regarding `Cc1nc(=O)c2cc(CN(C)c3ccc(C(=O)N[C@@H](CCC(=O)O)C(=O)O)s3)ccc2[nH]1` [Raltitrexed], the mean cell size was 13.1 ± 0.36.
Then `C[C@]1(COc2ccc(N3CCC(Oc4ccc(OC(F)(F)F)cc4)CC3)cc2)Cn2cc([N+](=O)[O-])nc2O1` [Delamanid], with 12.1 ± 0.19; and `CCN1CCC[C@H]1CNC(=O)c1cc(S(N)(=O)=O)ccc1OC` [Levosulpiride], with 12.5 ± 0.17; and `C[C@H]1c2cccc(O)c2C(=O)C2=C(O)[C@]3(O)C(=O)C(C(N)=O)=C(O)[C@@H](N(C)C)[C@@H]3[C@@H](O)[C@@H]21` [Doxycycline], with 12.1 ± 0.32.
In turn, `OC(c1ccccc1)(c1ccccc1)C12CC[N+](CCOCc3ccccc3)(CC1)CC2` [Umeclidinium bromide] registered a mean cell size of 12.49 ± 0.074.
Under `CCCCOc1cc(C(=O)OCCN(CC)CC)ccc1N` [Oxybuprocaine HCl] stands 12.6 ± 0.3.
Under `O=C(O)CCC(=O)OC[C@@H](NC(=O)C(Cl)Cl)[C@H](O)c1ccc([N+](=O)[O-])cc1` [Chloramphenicol sodium succinate] stands 12.13 ± 0.03.
As for `C=CCN1CCCC1CNC(=O)c1cc2nn[nH]c2cc1OC` (stereo not given) [Alizapride HCl], the mean cell size was found to be 12.3 ± 0.14.
Then `CCn1cc(C(=O)O)c(=O)c2cc(F)c(N3CCNCC3)nc21` [Enoxacin], with 12.3 ± 0.26; and `CC(C)(C)C(=O)C(Oc1ccc(Cl)cc1)n1ccnc1` (stereo not given) [Climbazole], with 11.3 ± 0.047; and `CSc1nc2cc(Cl)c(Oc3cccc(Cl)c3Cl)cc2[nH]1` [Triclabendazole], with 13.1 ± 0.54.
The molecule `CCC1=C(C)CN(C(=O)NCCc2ccc(S(=O)(=O)NC(=O)N[C@H]3CC[C@H](C)CC3)cc2)C1=O` [Glimepiride] had a mean cell size of 12.5 ± 0.2.
Under `Nc1nc(N)nc(-c2cc(Cl)ccc2Cl)n1` [Irsogladine] stands 12.2 ± 0.19; under `Cc1onc(-c2c(Cl)cccc2Cl)c1C(=O)N[C@@H]1C(=O)N2[C@@H]1SC(C)(C)[C@@H]2C(=O)O` [Dicloxacillin Sodium], 12.4 ± 0.18; under `CN1[C@@H]2CC[C@H]1C[C@@H](OC(=O)c1c[nH]c3ccccc13)C2` [Tropisetron], 12.15 ± 0.079.
Under `O=C(c1ccccc1)c1ccc2n1CCC2C(=O)O` (stereo not given) [Ketorolac tromethamine salt] stands 12.3 ± 0.19; under `N=C(N)NC(=O)c1nc(Cl)c(N)nc1N` [Amiloride HCl dihydrate], 12.1 ± 0.19.
Then `C#C[C@]1(O)CC[C@H]2[C@@H]3CCC4=CC(=O)CC[C@@H]4[C@H]3CC[C@@]21CC` [Levonorgestrel], with 12.4 ± 0.16; and `CCOC(=O)c1ccc(N)cc1` [Benzocaine hydrochloride], with 12.43 ± 0.056.
In the case of `CN[C@@H]1[C@@H](O[C@H]2O[C@H](CO)[C@@H](N)[C@H](O)[C@H]2O)OC2C[C@@H](N)[C@@H](O[C@H]3[C@H](O)[C@@H](O)[C@H](N)C[C@@H]3N)OC2[C@@H]1O` (stereo not given in full) [Apramycin Sulfate], the mean cell size is 12 ± 0.25.
